Screening data as filed in PubChem BioAssay.
NPR1 antag: antagonists of human natriuretic peptide receptor Npr1; HEK293 hNpr1 GloSensor cGMP, ANP-stimulated luminescence; Potency, µM (highest dose often 46.3 µM), without a hit: top-dose activity change, negative = inhibition, usual class: inhibitors; 76,000 compounds, 1.6% hits; AID 1347048; calls by dose curve; also: % is scaled to controls: 0 for no effect and ±100 for the full control effect; nearly all actives have a fitted effect of over 60% in size
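HEK293 cells stably expressing human Npr1 and cGMP GloSensor pGS-40F, loaded 2 h with 2% GloSensor reagent, given compound 30 min at room temperature. Luminescence read before and 20 min after 0.1 nM hNppA.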
HEK cytotox: HEK 293 cell cytotoxicity; 94,000 compounds, 6.6% hits; HEK 293 viability, ATP luminescence (CellTiter-Glo), 48-72 h; Potency, µM (doses to about 115 µM), without a hit: at the highest dose activity change, negative = cytotoxicity, hits mostly inhibitors; AID 1345083; also: % is scaled to controls: 0 for no effect and ±100 for the full control effect; nearly all actives have a fitted effect of over 60% in size
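qHTS cytotoxicity; HEK 293, 250 cells/well; compound pinned; 48 or 72 hr, 37 degree Celsius, 5% CO2, 95% humidity; CellTiter-Glo, 10 min RT; luminescence (ATP).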
NIH3T3 tox: NIH 3T3 cell cytotoxicity; NIH 3T3 viability, CellTiter-Glo ATP luminescence, 48-72 h; Potency, µM (top dose mostly 96.7 µM), without a hit: top-dose activity change, negative = cytotoxicity, actives largely listed as inhibitors; 94,000 compounds, 4.3% hits; also: % is scaled to controls: 0 for no effect and ±100 for the full control effect; nearly all actives have a fitted effect of over 55% in size
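Viability of NIH 3T3 cells after 48 or 72 hr compound treatment at 37 °C was assessed by CellTiter-Glo, with luminescence imaged following a 10 min room-temperature step.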
Luciferase inh: inhibitors of firefly (Photinus pyralis) luciferase; P08659; purified P. pyralis luciferase, luminescence, biochemical; Potency, µM (highest dose often 115 µM), usual class: inhibitors; 76,000 compounds, 2.5% hits; AID 1347043; also: % is scaled to controls: 0 for no effect and ±100 for the full control effect; nearly all actives have a fitted effect of over 65% in size
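Biochemical qHTS: compound (6-point titration) added to 10uM D-luciferin plus 10uM ATP in Tris acetate pH 7.5 buffer with Mg, Tween-20 and BSA, then purified enzyme at 10nM; light output imaged.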
Npr1 antag conf: confirmation of human Npr1 natriuretic peptide receptor antagonists; HEK293 hNpr1 cGMP GloSensor luminescence, ANP-stimulated; AID 1347044; shares compounds with NPR1 antag; Potency, µM (series often up to 57.6 µM), without a hit: at the top dose activity change, negative = inhibition, actives largely listed as inhibitors; 1,400 compounds, 76% hits; calls by dose curve; also: nearly all actives have a fitted effect of over 70% in size
Npr2 selectivity: antagonizes human Npr2, subtype selectivity check. shares compounds with NPR1 antag. HEK293 hNpr2 GloSensor cGMP luminescence, CNP-stimulated. Potency, µM (top dose mostly 57.6 µM), for inactives: at the top dose activity change, negative = inhibition, actives largely listed as inhibitors. 1,400 compounds, 67% hits. AID 1347046; calls by dose curve; also: nearly all actives have a fitted effect of over 70% in size
Target sequence (P20594 whole entry, looked up): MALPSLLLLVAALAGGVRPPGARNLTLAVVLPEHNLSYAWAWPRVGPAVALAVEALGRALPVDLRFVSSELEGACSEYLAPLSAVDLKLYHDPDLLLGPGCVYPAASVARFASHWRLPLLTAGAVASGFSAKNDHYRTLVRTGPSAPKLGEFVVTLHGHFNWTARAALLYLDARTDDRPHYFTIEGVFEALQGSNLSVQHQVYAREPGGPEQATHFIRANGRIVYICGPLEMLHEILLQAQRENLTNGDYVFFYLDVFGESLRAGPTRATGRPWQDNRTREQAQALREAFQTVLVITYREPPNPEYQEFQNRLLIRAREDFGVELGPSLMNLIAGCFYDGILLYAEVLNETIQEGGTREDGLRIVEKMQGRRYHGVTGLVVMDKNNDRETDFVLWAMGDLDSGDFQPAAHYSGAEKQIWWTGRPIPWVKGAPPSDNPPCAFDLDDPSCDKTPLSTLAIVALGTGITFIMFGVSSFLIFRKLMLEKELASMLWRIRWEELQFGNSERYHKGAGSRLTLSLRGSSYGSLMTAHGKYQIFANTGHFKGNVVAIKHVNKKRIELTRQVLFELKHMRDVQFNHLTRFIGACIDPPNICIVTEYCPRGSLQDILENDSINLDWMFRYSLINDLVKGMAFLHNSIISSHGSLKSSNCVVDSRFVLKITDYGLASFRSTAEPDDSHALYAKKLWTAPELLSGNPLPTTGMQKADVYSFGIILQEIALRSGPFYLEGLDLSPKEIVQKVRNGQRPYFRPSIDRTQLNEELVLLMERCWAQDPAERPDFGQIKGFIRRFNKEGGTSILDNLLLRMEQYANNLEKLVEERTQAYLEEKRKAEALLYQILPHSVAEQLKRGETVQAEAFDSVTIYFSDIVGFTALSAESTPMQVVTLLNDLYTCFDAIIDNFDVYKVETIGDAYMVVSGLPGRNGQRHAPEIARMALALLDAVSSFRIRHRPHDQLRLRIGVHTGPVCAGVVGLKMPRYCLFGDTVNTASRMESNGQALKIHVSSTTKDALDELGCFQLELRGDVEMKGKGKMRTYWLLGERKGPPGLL
FLuc counter: FLuc enzyme inhibition, Npr1 counter-screen; shares compounds with NPR1 antag; Potency, µM (highest dose often 57.6 µM), without a hit: top-dose activity change, negative = inhibition, hits mostly inhibitors; purified FLuc enzyme, luminescence, Km substrate; AID 1347047; 1,400 compounds, 0.7% hits; also: 0% is about no effect
GloSensor cGMP: counter-screen for Npr1 antagonists: GloSensor control cell line; shares compounds with NPR1 antag; Potency, µM (titrated, usually from 57.6 µM), for inactives: at the highest dose activity change, negative = inhibition, actives largely listed as inhibitors; 1,400 compounds, 69% hits; HEK293 GloSensor cGMP, SNP-stimulated, luminescence; AID 1347051; calls by dose curve; also: % is scaled to controls: 0 for no effect and ±100 for the full control effect; nearly all actives have a fitted effect of over 70% in size
* hit, by the source's call; i = inactive; u = inconclusive; x = not tested or not shown; ! = repeats disagree; [ ] = dose if it differs, or a comment. Sampled rows, rich in hits. Any-hit rate of the full collection: about 11%. Unless noted, calls follow the shape of the dose curve; as a rule, active = well fitted curve in the direction sought with a large enough effect; inconclusive = small, poorly fitted or top-dose-only effect, or another doubt; inactive = no such curve, though single readings can be large; an effect the other way counts as inactive or inconclusive. Potency is read from the fitted curve at half-maximal effect.

SMILES	NPR1 antag	HEK cytotox	NIH3T3 tox	Luciferase inh	Npr1 antag conf	Npr2 selectivity	FLuc counter	GloSensor cGMP
Oc1cccc(-c2cc(C[C@@H]3CC[C@H](O)[C@@H](CNC4CCC4)O3)no2)c1	u	-9.4%[172 µM]	-4.7%[138 µM]	i	u	-14.1%[86.2 µM]	-3.4%[86.2 µM]	-25.5%[86.2 µM]
CNC(=O)c1cc(C2CC2)nc2c1c(C1CCN([S+](=O)([O-])c3ccc(C)cc3)C1)nn2C (stereo unspecified)	x	u	-25.1%	x	x	x	x	x
COc1ccc(C(=O)N2CCN(C(=O)c3nnn4c3COC(c3ccc(Cl)cc3)C4)CC2)cc1F (stereo unspecified)	u	u	-31.3%	i	24.3µM*	27.3µM*	1.2%	21.7µM*
COc1ccc(CCNC(=O)C[C@@H]2c3nc(NC(=O)CC(C)(C)C)sc3C[C@@H]3[C@](C)(CO)[C@H](O)CC[C@]32C)cc1OC	2.8%	-10.4%	-23.3%	i	x	x	x	x
COC(=O)N1CCCCC(NC(=O)CCCc2nc(-c3ccccc3C)no2)C1 (stereo unspecified)	12.6µM*	35.5µM*	u	i	17.2µM*	19.3µM*	-0.6%	19.3µM*
COc1ccc(C(=O)N2CCC3(CC2)NC(=O)N(Cc2ccc(F)cc2)C3=O)cc1F	12.6µM*	u	u	i	19.3µM*	21.7µM*	3.3%	21.7µM*
O[C@H]1CC[C@@H](Cc2cc(-c3ccc(F)cc3)on2)O[C@@H]1CNC1CCCCC1	u	u	39.8µM*	i	u	u	-23.2%[86.2 µM]	-20.0%[86.2 µM]
CNC(=O)c1cc(C)nc2onc(C3CCCN(C(=O)COC)C3)c12 (stereo unspecified)	x	3.4%[172 µM]	i	x	x	x	x	x
COc1ccccc1NC(=O)Nc1cccc(-c2nnc3n2CCCC3)c1	-0.4%	u	u	u	x	x	x	x
Cc1nn(Cc2ccccc2)c(C)c1[C@@H]1C=C[C@@H](NS(=O)(=O)c2cccs2)C1	u	u	u	i	u	u	-2.2%[86.2 µM]	u
COc1ccc(CN2C(=O)CO[C@H](c3ccc(NS(=O)(=O)c4ccccc4)cc3)[C@H]2CO)cc1	-2.0%	-18.1%	u	i	x	x	x	x
Cc1ccc(C(=O)N2CC(c3ncc(C)n3Cc3ccccc3)C2)cn1	x	u	-33.4%	x	x	x	x	x
COc1ccc(C(=O)N2CCC3(CC2)NC(=O)N(Cc2ccccc2)C3=O)cc1F	u	u	-20.3%	i	x	x	x	x
COc1cccc(S(=O)(=O)N2CCC3(CC2)CC(N(C)Cc2ccccc2)CCO3)c1 (stereo unspecified)	u	u	u	i	u	u	2.7%	u
COc1cccc(CN2Cc3cc(NC(=O)c4ccc(F)cc4F)ccc3OC(C)C2=O)c1OC (stereo unspecified)	-13.7%	u	u	i	x	x	x	x
CSCc1nc(CNc2nc(C3CCCC3)nc3c2cnn3C)cs1	8.91µM*	25.1µM*	u	i	15.3µM*	19.3µM*	-0.2%	12.2µM*
COc1ccc(NC(=O)c2cccc3c2CCN3C(=O)c2ccc(F)cc2)c(OC)c1	17.8µM*	31.6µM*	u	i	24.3µM*	24.3µM*	-11.9%	21.7µM*
COc1ccc(CCC(=O)N2CCCCCCNC(=O)[C@@H]3C[C@@H](c4nc(C(C)C)no4)C[C@@H]32)cc1	-13.0%	-8.2%	-28.7%	i	x	x	x	x
O=C(NCC1CCCCC1)c1nc2cccnc2n(C2CC2)c1=O	x	-3.3%[172 µM]	-18.8%[138 µM]	x	x	x	x	x
COc1cccc(-c2noc(CC3CCN(C(=O)c4ccccc4C)CC3)n2)c1	12.6µM*	u	u	i	12.2µM*	17.2µM*	-4.8%	12.2µM*
CCC(=O)Nc1ccc(-c2c(-c3cc(OC)cc(OC)c3)nn(-c3ccc(C)cc3)c2OC(C)=O)cc1	-20.6%	u	-22.1%	i	x	x	x	x
CC(C)NC(=O)c1nc2sccn2c1-c1ccccc1	x	-2.2%[172 µM]	-20.6%[138 µM]	x	x	x	x	x
Cc1noc(C)c1CN1CCc2nc(C(=O)NCc3ccccc3)oc2CC1	-13.7%[70.6 µM]	u	-34.4%[138 µM]	i	x	x	x	x
CCn1cnnc1CC1CCN(C(=O)c2cnn3c(C)c(Cc4ccccc4Cl)c(C)nc23)CC1	-2.1%	u	-23.4%	i	x	x	x	x
Cc1ccc(S(=O)(=O)N2CCC(n3cnnc3-c3ccccc3)CC2)cc1C	-22.9%	u	u	i	u	u	-0.7%	-3.6%
SMILES	NPR1 antag	HEK cytotox	NIH3T3 tox	Luciferase inh	Npr1 antag conf	Npr2 selectivity	FLuc counter	GloSensor cGMP
COc1ccccc1C(=O)N1CCCn2nc(C)c(-c3cccnc3N3CCOCC3)c21	5.0%[70.6 µM]	i	u	i	x	x	x	x
O=C(c1cccs1)N1CCC2(CC1)CC(Cc1ccc(F)cc1)CCO2 (stereo unspecified)	11.2µM*	u	u	i	27.3µM*	27.3µM*	-2.1%	27.3µM*
CC(=O)N1CCC(C(=O)N[C@H]2CCN3C(=O)N(c4ccc(OC(F)(F)F)cc4)C(=O)[C@@H]3C2)CC1	-2.0%	-12.1%	-10.9%	i	x	x	x	x
Cc1nc2cccnc2n1CC1CCCN(S(=O)(=O)c2ccc(CC(C)C)cc2)C1 (stereo unspecified)	12.6µM*	31.6µM*	u	i	21.7µM*	24.3µM*	2.0%	21.7µM*
COc1ccc(C(=O)N2CCC(Cc3nc(-c4ccc(F)cc4)no3)CC2)c(C)c1	1.41µM*	u	u	i	1.53µM*	2.17µM*	0.0%	1.72µM*
O=C(c1ccccc1)N1CCN(c2cc(-c3ccc(Cl)cc3)[nH]n2)CC1	u	u	u	i	u	u	-0.1%	u
COc1ccc(C(=O)NC2CCN(c3cnn(CC4CC4)c(=O)c3)CC2)cc1	-1.4%	4.4%	-4.6%	i	x	x	x	x
Cc1ccc(SCCN(C)c2cc(C3CC(O)C3)nc(N)n2)cc1 (stereo unspecified)	12.6µM*	28.2µM*	u	i	24.3µM*	21.7µM*	4.3%	21.7µM*
CCCCN1CCN(C(=O)[C@@]23CCCC[C@H]2N(CCC(C)C)C(=O)CC3)CC1	1.9%	-10.1%	-34.0%	i	x	x	x	x
CCN(Cc1ccccc1)C(=O)CCC1CCN(S(=O)(=O)c2ccccc2)CC1	-20.7%	u	28.2µM*	i	u	-20.2%	-1.7%	-12.6%
CCOc1ccc(NC(=O)COc2cccc(-c3nnc4n3CCCC4)c2)cc1	1.4%	4.3%	-14.5%	i	x	x	x	x
